Rows were chosen to be rich in hits. Some 2.2% of all compounds tested hit in one or more screens of this group.
NALP1 inh: blocks the NALP1 inflammasome reconstituted in yeast. S. cerevisiae NALP1/ASC/caspase-1 growth, X-gal OD620, 72 h. actives 0.61% (n = 280,000). inhibition, % at 10 µM; in the data active = inhibition mostly above about 24%, no sharp cut-off; inactive = mostly below about 32%
EBNA-1 inhibitor: blocks EBNA-1 binding to DNA | EBNA-1 DNA binding, fluorescence polarization | inhibition, % at 14.8 µM | actives 0.34% (n = 300,000) | AID 1950; in the data active = inhibition above about 28%
dFosB act: mouse delta FosB homodimer activation. P13346. purified delta FosB, TAMRA-CDK5 oligo fluorescence polarization; percent of positive-control signal above neutral wells. activation, % at 25 µM. actives 0.99% (n = 340,000). AID 493131;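 active = mean activation above about 17%, with every replicate also reaching it, limit read from the data, passing the limit was not always enough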
Target sequence (P13346 whole entry, looked up): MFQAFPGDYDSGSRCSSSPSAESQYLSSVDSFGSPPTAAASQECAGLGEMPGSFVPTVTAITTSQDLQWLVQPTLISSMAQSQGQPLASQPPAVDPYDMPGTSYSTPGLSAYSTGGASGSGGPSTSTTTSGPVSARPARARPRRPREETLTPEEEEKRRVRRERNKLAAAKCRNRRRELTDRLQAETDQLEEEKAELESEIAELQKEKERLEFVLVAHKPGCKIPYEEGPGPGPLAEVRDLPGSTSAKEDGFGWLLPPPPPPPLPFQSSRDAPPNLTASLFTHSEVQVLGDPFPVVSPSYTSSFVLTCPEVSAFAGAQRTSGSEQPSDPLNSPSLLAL
PolyA inhibitor: inhibitors of polyadenylation in S. cerevisiae; activity score, % at 12 µM; AID 1875; S. cerevisiae SKY197-pL101 polyadenylation reporter, beta-gal luminescence; efflux-impaired pdr1/pdr3 knockout yeast; score 100 = 6 SD above DMSO; actives 0.02% (n = 300,000);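 active = lowest replicate activity score at least 50, where 100 means six control SD above control mean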;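 also: yeast exposed to compound for 9 h at 30 °C; higher score means more reporter readthrough which indicates perturbed polyadenylation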
ZTA counter: counter-screen for EBNA-1 inhibitors: inhibitors of Epstein-Barr virus ZTA | P03206 | ZTA-DNA binding, fluorescence polarization | inhibition, % at 11 µM | actives 0.15% (n = 320,000) | AID 2234; in the data active = inhibition above about 33%
Target sequence (P03206 whole entry, looked up): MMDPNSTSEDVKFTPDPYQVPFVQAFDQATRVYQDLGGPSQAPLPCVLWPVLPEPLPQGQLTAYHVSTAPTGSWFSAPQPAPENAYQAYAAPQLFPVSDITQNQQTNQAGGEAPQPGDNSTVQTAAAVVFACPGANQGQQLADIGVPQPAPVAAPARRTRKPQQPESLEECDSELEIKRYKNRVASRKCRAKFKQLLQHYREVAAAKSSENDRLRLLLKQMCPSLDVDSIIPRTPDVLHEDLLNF
NALP3 yeast inh: blocks the NALP3 inflammasome reconstituted in yeast; Yeast reconstituted NLRP3/ASC/caspase-1, beta-gal luminescence, 24 h; actives 0.39% (n = 330,000); inhibition, % at 10 µM;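 active = inhibition of 50% or more; inactive = inhibition below 50%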
A number is an active result; – = inactive; · = not tested or not shown; + = active, no number.

SMILES | NALP1 inh | EBNA-1 inhibitor | dFosB act | PolyA inhibitor | ZTA counter | NALP3 yeast inh
CC(C)(C)C(=O)COC(=O)c1ccccc1O | 37.1 | – | – | – | – | –
Cc1cccc(-c2cc3c(N=O)c4ccccc4c-3n[nH]2)c1 | – | 29.7 | – | – | – | –
CCOC(=O)Cc1csc(NC(=O)c2cccc(OC)c2)n1 | – | – | – | – | – | –
CCOc1ccc(C(=O)NCCN2CCCCC2)c(OCC)c1 | · | – | – | – | – | –
CN1/C(=C\C=Nc2ccc3ccccc3c2)C(C)(C)c2ccccc21 | 28 | – | – | · | – | –
CCN(CC(=O)NCc1cccs1)C(=O)c1cccc(Cl)c1 | · | · | – | · | · | –
CCOC(=O)/C(C#N)=C1\SS/C(=C(/C#N)C(=O)OCC)S1 | 79.5 | – | · | – | – | –
COc1ccc(-n2nc3c(N4CCC(C(=O)NCc5ccccc5C)CC4)nnc(C)c3c2C)cc1 | – | – | 77 | – | – | –
CN(c1ccc(OCC(=O)Nc2ccc3[nH]c(=O)[nH]c3c2)cc1)S(=O)(=O)c1ccc(Cl)cc1 | 41.6 | – | – | – | – | –
O=C(Nc1ccc(OC(F)(F)F)cc1)NC1CCC(Oc2ccc(C(=O)O)cc2)CC1 (centres undefined) | · | · | – | · | – | –
CN(C)CCc1cc2c(c3c1ccc1ccccc13)OCO2 | – | – | 47 | 59 | – | –
O=C(O)c1ccc(SCc2cnc(Cl)s2)cc1 | – | – | – | 61 | – | –
COCCNC(=S)N1CCc2cc(OC)c(OC)cc2C1c1cccs1 (centres undefined) | 24 | – | – | – | – | –
CC(C)NC(=O)NC(=O)CSc1nnc(-c2c[nH]c3ccccc23)o1 | – | – | – | – | – | –
Cc1cc2ccccn2c1C(=O)c1ccc(F)cc1 | – | – | – | – | – | –
COc1ccc(Cc2nnc(NC(=O)Nc3ccccc3F)s2)cc1 | – | – | – | – | – | –
CC(C)(C)c1nnc(NC(=O)COc2ccc3c(c2)OCO3)s1 | · | – | – | – | – | –
O=C(N/N=C/c1sc(N2CCCCC2)nc1-c1cccs1)C1CC1 | 31.2 | – | – | – | – | –
OC(CNCC(c1ccc(Cl)cc1Cl)c1c[nH]c2ccccc12)c1ccccc1 (centres undefined) | – | – | 83 | – | – | –
CCCOc1ccc2c(c1)C(=NN=C(N)N)c1cc(OCCC)ccc1-2 | – | – | 34.6 | – | – | –
COc1ccc(C(=O)Nc2cc(OC)c(NC(=O)c3ccco3)cc2OC)cc1 | – | – | – | – | – | –
O=C(O)c1cccnc1SC1CC(=O)N(CCc2ccccc2)C1=O (centres undefined) | 39.7 | – | – | – | – | –
O=C(O)c1cccnc1SC1CC(=O)N(Cc2ccccc2)C1=O (centres undefined) | – | – | – | – | – | –
CC(NCc1ccc(F)cc1)C(=O)NC1CCCCC1 (centres undefined) | 44 | – | – | – | – | –
CCC(OC(=O)CNS(=O)(=O)c1ccccc1)C(=O)c1ccccc1 (centres undefined) | – | – | – | – | – | –
SMILES | NALP1 inh | EBNA-1 inhibitor | dFosB act | PolyA inhibitor | ZTA counter | NALP3 yeast inh
N=c1n(Cc2ccccc2)c2ccccc2n1CC(O)COc1ccc(Cl)cc1Cl (centres undefined) | – | · | 30 | · | · | –
O=C(Nc1ccc2c(c1)Cc1ccccc1-2)c1cc2ccccc2o1 | · | – | – | – | – | –
Cc1ccc2nc(-c3ccc(NC(=O)CCN4C(=O)c5ccccc5C4=O)cc3)sc2c1 | – | – | – | – | – | –
O=[N+]([O-])c1cccc(-c2ccc(C(=S)N3CCOCC3)o2)c1 | – | – | – | – | – | –
COc1ccc(C(=O)COC(=O)CN2C(=O)c3ccccc3C2=O)c(OC)c1 | – | – | 19.3 | – | – | –
O=[N+]([O-])CC(c1ccccc1)c1c[nH]c2ccccc12 (centres undefined) | · | – | · | – | – | –
COc1ccc(NC(=O)Nc2ccc(F)cc2F)c(C)c1 | – | – | – | – | – | –
C=CCNC(=O)c1ccc2nc(Cc3ccc(OC)cc3)oc2c1 | · | – | – | – | – | ·
Cc1c2cc(O)c(=O)cc-2oc2cc(O)c(O)cc12 | – | – | – | – | – | –
CC(C)(C)OC(=O)N[C@@H](Cc1ccccc1)c1nnc(SCC(N)=O)o1 | – | – | – | – | – | –
CC(Oc1ccc(Cl)cc1Cl)C(=O)NCCCN1CCOCC1 (centres undefined) | 41 | – | – | – | – | –
O=C1c2cccc([N+](=O)[O-])c2C(=O)N1CCO | – | – | – | – | – | –
c1ccc2c(OCCCCN3CCOCC3)cccc2c1 | – | – | – | – | – | –
COc1ccc(C(=O)n2nc(C#N)c(C#N)c2N)cc1 | 37.0 | – | – | – | – | –
COc1cc2c(cc1NC(=O)CSc1ccccc1)oc1ccccc12 | – | – | – | – | 33.5 | –
Cc1ccc2c(c1)-n1c(nc3ccccc3c1=O)C(CC(C)C)NC2=O (centres undefined) | · | · | · | · | · | –
O=C(Nc1cccnc1)c1cc(-c2ccc(Cl)c(Cl)c2)on1 | – | – | 75.6 | – | – | –
CC(=O)c1sc(NC(=O)COc2ccc([N+](=O)[O-])cc2)nc1C | – | – | – | – | – | –
CN1/C(=C\C=O)C(C)(C)c2ccccc21 | – | – | 23 | – | – | –
Cc1ccc(S(=O)(=O)/C=C2\NC(=O)CS2)cc1 | – | – | – | – | – | –
O=Cc1ccc(-c2cccs2)s1 | · | · | – | · | · | ·
COc1ccc(CCNC(=O)COc2ccc(N(C)S(=O)(=O)c3ccc(Cl)cc3)cc2)cc1 | 25.7 | · | – | – | · | ·
Cc1ccc(-n2nc3c(c2NC(=O)CC(C)C)CS(=O)(=O)C3)cc1 | – | – | – | – | – | –
O=C(NC(=S)Nn1cnc2c(cnn2-c2ccccc2)c1=O)c1ccc(Oc2ccccc2)cc1 | – | 31.0 | – | – | – | –
COc1ccc(S(=O)(=O)N2CCOCC2)cc1NC(=O)CCOc1ccc(C(C)(C)C)cc1 | · | · | – | · | · | –
SMILES | NALP1 inh | EBNA-1 inhibitor | dFosB act | PolyA inhibitor | ZTA counter | NALP3 yeast inh
CC(/C=C1\SC(=S)N(NC(=O)c2ccc(C)cc2)C1=O)=C\c1ccccc1 | – | – | – | – | – | –
N#C/C=C/N1CCC(Cc2ccccc2)CC1 | – | – | – | – | – | –
COc1ccccc1NC(=O)c1cc2ccccc2o/c1=N\O | – | 42 | – | – | – | –
Cc1cc(C)cc(N2C(=O)CC(Sc3nnnn3-c3ccccc3)C2=O)c1 (centres undefined) | 42.6 | – | – | – | – | –
C1=C(c2ccccc2)CCN(c2nc3ccccc3n3cnnc23)C1 | 41 | – | – | – | – | –
CCC(=O)c1coc2ccc(O)cc12 | · | – | – | – | – | –
CCCCN(CCCC)S(=O)(=O)c1ccc(NC(=O)CN2CCOCC2)cc1 | 41.4 | – | – | – | – | –
